Source: PubChem BioAssay
A selection: hits, their analogues and other compounds. The true share with any hit is near 1.9%.
Vif imaging: HIV Vif inhibition; 340,000 compounds, 0.35% hits; AID 602346; HEK293T cells, Vif self-association by quenched fluorescence, imaging, 24 h; inhibition, % at 7.49 µM; in the data active = inhibition above about 50%, passing the limit was not always enough
INS-1E GSIS act: GLuc luminescence reporter in INS-1E cells, primary screen for activators of glucose-dependent secretion of insulin; activation, % at 16.6 µM; INS-1E GLuc reporter insulin secretion, 2-3 h; AID 743287; 370,000 compounds, 0.61% hits;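 active = lowest replicate activation of at least 40%, so every replicate reaches that level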;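 also: 0% = median of neutral control wells and 100% = median of IBMX positive control wells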
Bfl-1 A1 inh: inhibitors of the anti-apoptotic protein A1, read as caspase activation. caspase activation, % (test concentration not listed). 330,000 compounds, 0.066% hits. AID 2462. MEF A1-2A-BIM cells, Caspase-Glo 3/7 luminescence, 3 h; percent of clofoctol response, vehicle zero;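 active = over half of replicate activation scores above 10%, or exactly half above 10 with the replicate mean above 10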
dFosB activator: enhances mouse delta FosB homodimer DNA binding | purified delta FosB, TAMRA-CDK5 oligo fluorescence polarization; percent of positive-control signal above neutral wells | 340,000 compounds, 0.99% hits | activation, % at 25 µM;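 active = mean activation above about 17%, with every replicate also reaching it, limit read from the data, passing the limit was not always enough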
Target sequence (P13346 whole entry, looked up): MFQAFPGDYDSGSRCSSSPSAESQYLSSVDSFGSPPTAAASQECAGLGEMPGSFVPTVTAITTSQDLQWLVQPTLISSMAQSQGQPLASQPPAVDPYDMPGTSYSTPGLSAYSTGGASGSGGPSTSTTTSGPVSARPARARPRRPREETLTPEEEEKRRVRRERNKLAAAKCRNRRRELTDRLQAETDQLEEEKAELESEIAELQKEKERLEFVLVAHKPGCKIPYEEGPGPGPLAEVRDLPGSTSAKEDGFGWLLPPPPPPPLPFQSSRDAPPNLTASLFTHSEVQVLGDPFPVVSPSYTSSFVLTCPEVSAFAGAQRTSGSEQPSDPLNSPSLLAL
Neddyl block: blocks human cullin neddylation; P61081+Q13564; TR-FRET cullin neddylation, biochemical; AID 651699; 360,000 compounds, 0.58% hits; inhibition, % at 25 µM; in the data active = inhibition above about 36%
Starred values were filed as active, the others as inactive; nt = no result shown.

SMILES | Vif imaging | INS-1E GSIS act | Bfl-1 A1 inh | dFosB activator | Neddyl block
CCN(CC)CCN(Cc1cc2cc3c(cc2[nH]c1=O)OCCO3)C(=O)NC1CCCCC1 | 23.2 | nt | 0.6 | 9.1 | 22.9
Cc1ccc(S(=O)(=O)N(C)C[C@@H]2Oc3ccc(NS(C)(=O)=O)cc3CC(=O)N([C@@H](C)CO)C[C@H]2C)cc1 | nt | 5.0 | nt | nt | nt
CN(C)CC#Cc1ccc([C@H]2[C@@H](CO)N3C(=O)CN(C(=O)c4cccc(F)c4)C[C@@H]23)cc1 | nt | 15.0 | nt | nt | nt
COc1ccccc1-c1ccc2c(c1)O[C@H](CN(C)S(=O)(=O)c1ccc(F)cc1)[C@H](C)CN([C@H](C)CO)S2(=O)=O | nt | -5.0 | nt | nt | nt
O=C(NCc1ccccc1)[C@@H]1[C@@H](CO)[C@@H]2Cn3c(cccc3=O)[C@@H]2N1Cc1ccccc1F | nt | 14.2 | nt | nt | nt
O=C(NCC[C@@H]1CC[C@H](NC(=O)C2CCC2)[C@H](CO)O1)c1ccc(F)cc1 | nt | -4.5 | nt | nt | nt
Cc1cc(=O)oc2cc(OCC(=O)Nc3ccc(CN4CCOCC4)cc3)ccc12 | 1.2 | -2.6 | -1.1 | -17.4 | 25.4
Cc1sc2nc3ccc(NCc4ccco4)nn3c(=O)c2c1C | -5.7 | nt | -1.0 | 2.1 | 38.8*
COc1ccc(/C=N/NC(=O)c2cc3c(OC)ccc(OC)c3[nH]2)cc1O | -0.1 | 4.6 | 1.5 | -15.0 | 41.4*
CCCc1cc(N2CCCC(C(=O)NCc3ccc4c(c3)OCO4)C2)n2ncnc2n1 (stereo unspecified) | -0.9 | 54.4* | -0.4 | -3.4 | 1.4
Cc1cc(N)c2cc(NC(=O)/C=C/c3ccccc3Cl)ccc2n1 | -1.3 | nt | -0.7 | -412.9 | 41.6*
COc1ccc(S(=O)(=O)Nc2ccc3c(c2)C(=O)N([C@@H](C)CO)C[C@H](C)[C@@H](CN(C)C(=O)NC2CCCCC2)O3)cc1 | nt | -4.7 | nt | nt | nt
C[C@@H]1CN([C@H](C)CO)C(=O)Cc2cc(NC(=O)c3ccncc3)ccc2O[C@@H]1CN(C)S(=O)(=O)c1ccc(Cl)cc1 | nt | 27.1 | nt | nt | nt
O=C1CSC(c2ccc([N+](=O)[O-])cc2)N1CCN1CCCCC1 (stereo unspecified) | 13.3 | 13.5 | -0.4 | -0.4 | -23.1
CC(=O)Nc1ccc(NC(=O)c2ccc(OCc3c(C)noc3C)cc2)cc1 | 60.4* | -1.7 | -0.3 | 1.0 | 11.4
O=C1CSC(c2ccccn2)N1c1ccc(Br)cc1 (stereo unspecified) | 0.7 | 42.6* | 0.0 | -7.2 | 2.6
C[C@@H]1CN([C@H](C)CO)C(=O)c2cc(NC(=O)c3ccccc3)ccc2O[C@@H](C)CCCCO[C@H]1CN(C)S(C)(=O)=O | nt | -0.2 | nt | nt | nt
Nc1nc(NCCCN2CCOCC2)nc(Nc2ccccc2F)c1[N+](=O)[O-] | 0.5 | 26.8 | -0.4 | 25.3* | -26.3
Cc1ccc(C(=O)N/C(=C/c2ccco2)C(=O)NCc2ccco2)cc1 | -11.2 | 114.9* | 1.4 | -13.2 | 8.9
CC(C)n1ncc2c(C(=O)NCCc3ccc(S(N)(=O)=O)cc3)cc(C3CC3)nc21 | -4.3 | 13.5 | nt | -11.4 | 64.3*
C=CCn1c(SCC(=O)N2CCOCC2)nc2c([nH]c3ccccc32)c1=O | -3.6 | 43.2* | 0.7 | 2.5 | 3.4
COc1ccc(-c2cc(-c3ccco3)[nH]c(=O)c2C#N)cc1OC | -9.1 | 52.2* | 1.5 | -28.2 | 27.7
O=C(NCc1cccs1)c1cnn2cccnc12 | 1.5 | 5.2 | 0.9 | 0.7 | 35.9
COc1cccc(N/C=C/c2onc(C)c2[N+](=O)[O-])c1 | 3.1 | 52.1* | -5.6 | -2.5 | -10.1
C[C@@H]1CN([C@H](C)CO)C(=O)Cc2cc(NC(=O)Cc3cn(C)c4ccccc34)ccc2O[C@H]1CN(C)C(=O)Nc1ccc2c(c1)OCO2 | nt | 6.6 | nt | nt | nt
SMILES | Vif imaging | INS-1E GSIS act | Bfl-1 A1 inh | dFosB activator | Neddyl block
O=C(NCCC1CCCCN1S(=O)(=O)c1ccc(F)cc1)C(=O)NCc1cccnc1 (stereo unspecified) | -1.0 | 49.7* | 0.2 | -7.2 | 10.3
Nc1nc(NCCCN2CCOCC2)nc(Nc2cccc(F)c2)c1[N+](=O)[O-] | 6.9 | nt | 0.2 | 25.8* | -29.1
COc1ccccc1NC(=O)Nc1nnc(CC(=O)Nc2ccccc2C)s1 | 7.0 | 9.0 | 0.2 | 26.5* | -0.1
C/C(=N/NC(=O)c1ccc(Br)o1)c1cccc(NC(=O)c2ccc(C)o2)c1 | 3.3 | -4.0 | -0.6 | -16.5 | -9.2
O=C(NCC1CCCCC1)c1cc2ccccc2cc1O | -6.9 | 8.8 | -1.0 | -3.4 | 45.0*
Cc1ccccc1-n1nc2c(c1NC(=O)c1cc3ccccc3oc1=O)CS(=O)(=O)C2 | nt | 53.8* | -0.1 | nt | nt
Cc1cccnc1NC(=O)c1ccc(S(=O)(=O)N2CCCCC2)cc1 | 0.0 | 41.3* | -0.1 | 7.4 | 6.3
O=C(Cc1c[nH]c2ccccc12)N[C@@H](Cc1c[nH]c2ccccc12)C(=O)O | -0.4 | 52.8* | 0.3 | 2.1 | -8.5
Nc1ccc(C(=O)Nc2ccc3nc(-c4cccnc4)[nH]c3c2)cc1 | nt | nt | -0.8 | 2.0 | 15.2
